In PubChem BioAssay (NCI):
The panel holds about 83,000 compounds, 20% with a hit somewhere; the sample as a whole holds those more often.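 Cells were grown in 96-well plates and exposed to the test compound at a single concentration for 48 hours; results are reported as percent growth, with values below 10 considered active.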 Activity calls are given as the source filed them.

Experiments:
Assay in all cases: NCI-60 one-dose screen, 48 h (100 = growth as untreated, 0 = no growth, -100 = all killed)
[1] = test system: SK-MEL-2 melanoma; settings: 10 µM unless noted
[2] = test system: EKVX NSCLC; settings: 10 µM unless noted
[3] = test system: SN12C renal; settings: 10 µM unless noted
[4] = test system: UO-31 renal; settings: 10 µM unless noted
[5] = test system: TK-10 renal; settings: 10 µM unless noted
[6] = test system: ACHN renal; settings: 10 µM unless noted
[7] = test system: CAKI-1 renal; settings: 10 µM unless noted
[8] = test system: A498 renal; settings: 10 µM
[9] = test system: CCRF-CEM leukemia; settings: 10 µM unless noted
[10] = test system: MOLT-4 leukemia; settings: 10 µM unless noted
[11] = test system: SR leukemia; settings: 10 µM unless noted
[12] = test system: RPMI-8226 leukemia; settings: 10 µM unless noted
[13] = test system: OVCAR-8 ovarian; settings: 10 µM unless noted
[14] = test system: OVCAR-5 ovarian; settings: 10 µM unless noted
[15] = test system: OVCAR-4 ovarian; settings: 10 µM unless noted
[16] = test system: SK-OV-3 ovarian; settings: 10 µM unless noted
[17] = test system: IGROV1 ovarian; settings: 10 µM unless noted
[18] = test system: OVCAR-3 ovarian; settings: 10 µM unless noted
[19] = test system: HS 578T breast; settings: 10 µM unless noted
[20] = test system: HL-60(TB) leukemia; settings: 10 µM unless noted

Measured: growth

O=C(O)c1c(Cl)n(Cc2ccc(O)cc2)c2ccc(O)cc12
inactive: [1] 81.6% | [2] 112% | [3] 102% | [4] 61.1% | [5] 137% | [6] 112% | [7] 95.2% | [8] 107% | [9] 81.6% | [10] 109% | [11] 106% | [12] 70.9% | [13] 103% | [14] 92.4% | [15] 104% | [16] 115% | [17] 63.4% | [18] 93.9% | [19] 102%

Cc1c(NS(=O)(=O)c2ccccc2)ccc([N+](=O)[O-])c1Cl
inactive: [1] 65.1% | [2] 65.3% | [3] 58.6% | [4] 45.1% | [5] 77% | [6] 69.7% | [7] 47.8% | [8] 59.3% | [9] 64.3% | [10] 73.6% | [11] 73.8% | [12] 42.4% | [13] 74.6% | [14] 89.1% | [15] 47.3% | [16] 71.3% | [17] 72.5% | [18] 42.2% | [19] 64.4%

C=CCCCN=C=S
inactive: [1] 56% | [2] 92.7% | [3] 60.1% | [4] 70% | [5] 69.1% | [6] 77.9% | [7] 83.3% | [8] 76% | [9] 50.1% | [10] 40.7% | [11] 27% | [12] 49% | [13] 89.6% | [14] 86.9% | [15] 88.8% | [16] 70.7% | [17] 72% | [18] 57.8% | [19] 98%

C[C@@H]1CCC2[C@@H](C)[C@H](OC(=O)CCC(=O)NCCNC(=O)Cc3cc(=O)oc4cc(N(C)C)ccc34)O[C@@H]3O[C@]4(C)CC[C@@H]1C23OO4 (stereo partly drawn)
inactive: [1] 40.7% | [2] 35.3% | [3] 32.2% | [4] 13% | [5] 20% | [6] 40.3% | [7] 44.1% | [8] 64.9% | [9] 23% | [10] 31.3% | [12] 15.1% | [13] 23.8% | [14] 49% | [15] 49.1% | [16] 92.3% | [17] 55% | [18] 37.7% | [19] 49.5%
active: [11] -16.8%

CC1(C)[C@H](O)[C@H](F)C[C@@]2(C)Oc3ccc(C(=O)Nc4ccc5c(c4)NC(=O)C54CCN(CCCCC#N)CC4)cc3C[C@H]12
active: [10] -19.5% | [12] -12.6%
inactive: [1] 28.8% | [2] 82.1% | [3] 69.9% | [4] 31.5% | [5] 59.1% | [6] 43.1% | [7] 56.5% | [20] 30.5% | [9] 13.8% | [11] 10.4% | [13] 62.5% | [14] 62.9% | [15] 64.9% | [16] 17.7% | [17] 63.2% | [18] 61.3%

CC[C@H](C)[C@H](NC(=O)C12C3C4C1C1C2C3C41NC)C(=O)N(C)[C@H](C[C@@H](OC(C)=O)c1nc(C(=O)N[C@@H](Cc2ccccc2)C[C@H](C)C(=O)OC)cs1)C(C)C (stereo partly drawn)
inactive: [1] 43% | [2] 40.7% | [3] 36.5% | [4] 51.1% | [5] 41.9% | [6] 40.8% | [7] 40.5% | [9] 13.2% | [10] 24.9% | [11] 20% | [13] 20.4% | [14] 43.5% | [15] 45.5% | [16] 17.1% | [17] 36.9%
active: [8] -12.6% | [12] 3.54% | [18] -28.1%

COc1cc([N+](=O)[O-])c2nc(C)ccc2c1[N+](=O)[O-]
inactive: [1] 102% | [2] 112% | [3] 89% | [4] 74.9% | [5] 122% | [6] 89.5% | [7] 104% | [8] 121% | [9] 91.3% | [10] 98.2% | [11] 82.2% | [12] 80.7% | [14] 131% | [15] 103% | [16] 119% | [17] 109% | [18] 44.2% | [19] 106%

N#CC1C(C#N)C2CCC1C1C2N1c1ccccc1 (stereo not drawn)
inactive: [1] 106% | [2] 97.5% | [3] 99.5% | [4] 72.3% | [5] 106% | [6] 97.4% | [7] 98.9% | [20] 91.7% | [9] 82.9% | [10] 91.2% | [11] 91.5% | [12] 95.8% | [13] 114% | [14] 92.4% | [15] 106% | [16] 100% | [17] 85.1% | [18] 107% | [19] 112%

O=C1Nc2ccccc2C2c3cccn3-c3ccccc3CN12 (stereo not drawn)
active: [1] 6.54%
inactive: [2] 67.8% | [3] 69.4% | [4] 60% | [5] 71.8% | [6] 81.6% | [7] 63.4% | [8] 41.1% | [20] 44.6% | [10] 29.3% | [11] 19% | [12] 55.2% | [13] 63.3% | [14] 82.3% | [15] 71.7% | [16] 46.7% | [17] 62.9% | [18] 41.7% | [19] 64.2%

O=[As](O)(O)c1ccccc1[As](=O)(O)O
inactive: [1] 119% | [2] 110% | [3] 110% | [4] 78.8% | [5] 119% | [6] 91.1% | [7] 94.5% | [8] 102% | [20] 113% | [9] 110% | [11] 91.3% | [13] 99.7% | [14] 92.6% | [16] 111% | [17] 135% | [18] 103% | [19] 114%

COc1cc2ncnc(Nc3ccc(F)c(Cl)c3)c2cc1OCC(=O)N1CCN(C)CC1
inactive: [1] 94.4% | [2] 61.8% | [3] 76.9% | [4] 55.9% | [5] 23.4% | [6] 37.8% | [7] 44.1% | [8] 69.9% | [9] 87% | [10] 81.2% | [11] 74.5% | [12] 90.5% | [13] 90% | [14] 78.4% | [15] 79.5% | [16] 13.7% | [17] 48.2% | [18] 78.2% | [19] 93.4%

CCCCCN(CCCCC)CC(O)c1cc(Cl)ccc1OC (stereo not drawn)
active: [12] 0.775% | [17] 2.26%
inactive: [1] 32.8% | [2] 52.4% | [3] 52.7% | [4] 25.2% | [5] 73.1% | [6] 43.9% | [7] 28.7% | [8] 37.4% | [20] 55.4% | [10] 34.9% | [13] 63.1% | [14] 53.7% | [15] 42.9% | [16] 53.6% | [18] 28.6% | [19] 50.1%

CCC[CH2][Sn]([CH2]CCC)([CH2]CCC)[O]c1ccc(Cl)cc1Cl
active: [1] -66.9% | [2] -51.7% | [3] -69% | [4] -85.3% | [5] -91.7% | [6] -69.5% | [7] -56.6% | [8] -98.1% | [20] -23.9% | [10] -6.07% | [11] -30.4% | [12] -9.16% | [13] -48.1% | [14] -66.3% | [15] -100% | [16] -97.5% | [17] -66.9% | [18] -100% | [19] -10.3%

Cc1ccc(S(=O)(=O)C(Cl)(Cl)Cl)cc1
inactive: [1] 97.5% | [2] 101% | [3] 98.7% | [4] 97.3% | [5] 89.5% | [6] 105% | [7] 87.9% | [8] 103% | [9] 82.7% | [10] 79.6% | [11] 89.4% | [13] 96.2% | [14] 96.8% | [15] 105% | [16] 82.5% | [17] 99% | [18] 110% | [19] 96.1%

CN1CC(CNC(=O)OCc2ccccc2)CC2c3cccc4c3c(cn4C)CC21 (stereo not drawn)
inactive: [1] 47.2% | [2] 71.8% | [3] 45% | [4] 32.5% | [5] 53.9% | [6] 39.7% | [7] 52.9% | [8] 57.6% | [9] 45.7% | [13] 62.4% | [14] 64.6% | [16] 69% | [17] 52.6% | [18] 61.9% | [19] 49.4%

COc1cc2c(cc1OCCCCn1c(-c3cccs3)nc3ccccc31)N=C[C@@H]1CCCN1C2=O
active: [1] -52.4% | [2] 4.43% | [3] 2.49% | [4] -58.3% | [5] -22.8% | [6] -10% | [7] -22% | [8] -53.9% | [9] -25.7% | [12] -46.8% | [13] -0.203% | [14] 0.96% | [15] -21.3% | [18] -10.9% | [19] -5.13%
inactive: [10] 20.8% | [11] 32% | [16] 24.9%

CNCc1cccnc1
inactive: [1] 112% | [2] 114% | [3] 111% | [4] 93.9% | [5] 113% | [6] 106% | [7] 92% | [8] 104% | [9] 96.6% | [12] 101% | [13] 103% | [14] 114% | [16] 106% | [17] 114% | [18] 115% | [19] 107%
